From PubChem BioAssay AID1159580 (chemical genetic matrix, 2015)
Values joined by “and” are separate entries in the source; they are usually repeats but may differ in a detail not shown here. Equal entries are not always repeated. In all, about 5,500 compounds went through this assay and about 2,000 (36%) were called active. Roughly 18% stayed inconclusive and do not appear here. Cut-off read from the data, not from the text of the source: active = normalized growth mostly below about 0.91 (no sharp cut-off); inconclusive = no clear call, values can overlap the other calls; inactive = mostly above about 0.92. The list shows a part of the results.

Experiment: chemical genetic growth profiling, strain panel (AID 1159580);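 note: tested at 20 µM; growth read once vehicle control cultures reached saturation at 30 °C; 1 = growth at the plate median or of vehicle wells; lower values mean less growth of the strain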
Conditions: S. cerevisiae deletion strains, growth OD

Measured: normalized growth

CCCc1nc(C(C)(C)O)c(C(=O)OCc2oc(=O)oc2C)n1Cc1ccc(-c2ccccc2-c2nn[nH]n2)cc1
inactive: locus YAL013W, strain DEP1, hits give low values 0.99 | locus YAL021C, strain ccr4, hits give low values 0.976 | locus YAL026C, strain drs2, hits give low values 0.966 | locus YAL030W, strain snc1, hits give low values 0.955 | locus YBL061C, strain skt5, hits give low values 0.979 | locus YBR009C, strain hhf1, hits give low values 1 | locus YBR021W, strain FUR4, hits give low values 0.987 | locus YBR023C, strain chs3, hits give low values 0.961 | locus YBR171W, strain sec66, hits give low values 0.957 | locus YBR229C, strain ROT2, hits give low values 0.989 | locus YBR231C, strain swc5, hits give low values 0.974 | locus YBR279W, strain paf1, hits give low values 0.973 | locus YCL011C, strain gbp2, hits give low values 0.945 | locus YCL016C, strain dcc1, hits give low values 0.994 | locus YCL029C, strain bik1, hits give low values 0.982 | locus YCL069W, strain vba3, hits give low values 0.987 | locus YCR088W, strain abp1, hits give low values 0.977 | locus YDL005C, strain med2, hits give low values 0.983 | locus YDL035C, strain GPR1, hits give low values 1 | locus YDL040C, strain nat1, hits give low values 0.976 | locus YDL074C, strain BRE1, hits give low values 1.01 | locus YDL101C, strain DUN1, hits give low values 0.991 | locus YDL134C, strain PPH21, hits give low values 0.986 | locus YDL185W, strain tfp1, hits give low values 0.983 | locus YDL192W, strain arf1, hits give low values 0.985 | locus YDR001C, strain nth1, hits give low values 0.945 | locus YDR069C, strain doa4, hits give low values 0.956 | locus YDR101C, strain arx1, hits give low values 0.994 | locus YDR137W, strain rgp1, hits give low values 0.943 | locus YDR150W, strain NUM1, hits give low values 1 | locus YDR159W, strain sac3, hits give low values 0.933 | locus YDR162C, strain NBP2, hits give low values 1 | locus YDR195W, strain ref2 0.922 | locus YDR297W, strain sur2, hits give low values 0.981 | locus YDR318W, strain mcm21, hits give low values 0.994 | locus YDR334W, strain swr1, hits give low values 0.945 | locus YDR335W, strain msn5, hits give low values 0.952 | locus YDR388W, hits give low values 0.987 | locus YDR392W, strain spt3, hits give low values 1.02 | locus YDR502C, strain sam2, hits give low values 0.986 | locus YEL003W, strain gim4, hits give low values 0.972 | locus YEL037C, strain rad23, hits give low values 0.968 | locus YEL061C, strain CIN8 (second series), hits give low values 0.955 | locus YEL061C, strain CIN8, hits give low values 1.01 | locus YER015W, strain faa2, hits give low values 0.99 | locus YER016W, strain bim1, hits give low values 0.967 | locus YER110C, hits give low values 0.985 | locus YER111C, strain swi4, hits give low values 0.965 | locus YER155C, strain BEM2 (second series), hits give low values 0.906 | locus YER155C, strain BEM2, hits give low values 1.02 | locus YER167W, strain BCK2, hits give low values 0.99 | locus YFR010W, strain ubp6, hits give low values 0.967 | locus YGL078C, strain dbp3, hits give low values 0.99 | locus YGL086W, strain mad1, hits give low values 0.986 | locus YGL167C, strain pmr1, hits give low values 0.957 | locus YGL173C, strain kem1, hits give low values 0.985 | locus YGL227W, strain vid30, hits give low values 0.96 | locus YGL240W, strain doc1, hits give low values 0.949 | locus YGL248W, strain PDE1, hits give low values 0.99 | locus YGL253W, strain hxk2, hits give low values 0.962 | locus YGR078C, strain PAC10, hits give low values 1.02 | locus YGR135W, strain pre9, hits give low values 0.995 | locus YGR229C, strain SMI1, hits give low values 1 | locus YGR252W, strain gcn5, hits give low values 1.02 | locus YHR013C, strain ard1, hits give low values 0.978 | locus YHR027C, strain rpn1, hits give low values 0.973 | locus YHR030C, strain SLT2, hits give low values 0.99 and 0.967 | locus YHR079C, strain IRE1 (second series), hits give low values 0.984 | locus YHR079C, strain IRE1, hits give low values 0.954 | locus YHR094C, strain hxt1, hits give low values 0.989 | locus YHR129C, strain ARP1, hits give low values 0.987 | locus YHR142W, strain chs7, hits give low values 1 | locus YHR200W, strain rpn10, hits give low values 0.981 | locus YIL066C, strain RNR3, hits give low values 0.994 | locus YIL073C, strain SPO22, hits give low values 1.02 | locus YIL125W, strain kgd1, hits give low values 0.989 | locus YIR030C, strain dcg1, hits give low values 0.982 | locus YJL092W, strain hpr5, hits give low values 0.982 | locus YJL095W, strain BCK1 (second series), hits give low values 0.973 | locus YJL095W, strain BCK1, hits give low values 0.987 and 0.988 | locus YJL115W, strain asf1, hits give low values 0.967 | locus YJL129C, strain trk1, hits give low values 0.965 | locus YJL134W, strain LCB3, hits give low values 0.994 | locus YJL154C, strain vps35, hits give low values 0.966 | locus YJL164C, strain tpk1, hits give low values 0.996 | locus YJL166W, strain qcr8, hits give low values 0.966 | locus YJL168C, strain set2, hits give low values 0.997 | locus YJL187C, strain SWE1 (second series), hits give low values 0.987 | locus YJR043C, strain POL32, hits give low values 0.997 | locus YJR066W, strain TOR1, hits give low values 0.931 | locus YJR075W, strain HOC1, hits give low values 1.01
